PKM2 activator: qHTS Assay for Activators of Human Muscle isoform 2 Pyruvate Kinase; Pyruvate kinase PKM (Homo sapiens), P14618; purified PKM2, Kinase-Glo ATP luminescence, activation; response scale: 0% is enzyme alone, no compound; Potency, µM (highest dose often 57.5 µM), without a hit: top-dose activation, usual class: activators; 260,000 tested, 0.34% active; note: potency is the fitted concentration of half-maximal effect; nearly all actives have a fitted effect of over 55% in size
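Kinase-Glo luminescence reports ATP generated from ADP (0.1 mM) and PEP (0.5 mM) by purified hPK-M2 after 1 h at room temperature, pH 7.2 imidazole buffer; intermediate enzyme activity allows detecting inhibitors and activators.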
CtBP-E1A inh: qHTS Assay for Inhibitors of the CtBP/E1A Interaction; CtBP / adenovirus E1A interaction (AlphaScreen); AlphaScreen GST-E1A/His-CtBP binding, 1536-well; stronger effect = lower value; activity change, % (test concentration not listed); 340,000 tested, 0.49% active; AID 651724, 2012; in the data active = activity change below about -65%; inconclusive = mostly about -30% to -63%
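Homogeneous bead-based format: GST-tagged E1A captured on glutathione donor beads, His-tagged CtBP on nickel acceptor beads; compounds precede bead addition by 2 h at 37 °C.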
RORg inh: qHTS for inhibitors of ROR gamma transcriptional activity | Nuclear receptor ROR-gamma (Mus musculus), P51450 | Drosophila S2 Gal4-RORgamma UAS-luciferase reporter, 20 h | Potency, µM (titrated, usually from 53.6 µM), inactives show top-dose activity change, negative = inhibition, hits mostly inhibitors | 310,000 tested, 5.4% active; note: potency is the fitted concentration of half-maximal effect; nearly all actives have a fitted effect of over 60% in size
Target sequence (P51450 whole entry, looked up, the tested form may be a part): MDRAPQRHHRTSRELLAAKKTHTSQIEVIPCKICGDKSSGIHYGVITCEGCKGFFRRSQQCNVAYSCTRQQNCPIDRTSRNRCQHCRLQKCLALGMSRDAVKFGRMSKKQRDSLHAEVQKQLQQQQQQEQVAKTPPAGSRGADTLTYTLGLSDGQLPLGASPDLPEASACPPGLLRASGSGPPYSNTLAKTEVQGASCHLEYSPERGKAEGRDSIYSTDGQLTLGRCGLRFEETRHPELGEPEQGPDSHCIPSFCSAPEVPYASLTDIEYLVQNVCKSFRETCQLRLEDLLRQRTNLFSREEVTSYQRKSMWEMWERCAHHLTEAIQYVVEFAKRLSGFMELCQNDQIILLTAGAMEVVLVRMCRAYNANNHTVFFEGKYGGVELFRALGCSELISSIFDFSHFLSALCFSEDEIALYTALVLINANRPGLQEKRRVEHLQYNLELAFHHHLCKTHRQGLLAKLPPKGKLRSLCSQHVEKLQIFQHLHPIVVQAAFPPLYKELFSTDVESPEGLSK
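Compounds are pin-transferred onto Drosophila Schneider cells expressing a copper-inducible Gal4–ROR gamma transactivation domain fusion. After 1 hr, copper sulfate is added to 700 uM final; luciferase is read 20 hr later.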
Six1-Eya2 inh: qHTS Assay for Inhibitors of the Six1/Eya2 Interaction; Homeobox protein SIX1 (Homo sapiens) + Protein phosphatase EYA2 (Homo sapiens), …; activity change, % (concentration not given with the values); AlphaScreen GST-Six1/His-Eya2 binding, biochemical; stronger effect = lower value; 360,000 tested, 0.56% active; in the data active = activity change below about -65%; inconclusive = mostly about -30% to -63%
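GST-Six1 + His-Eya2 (5X stock: 250/500 nM); Tris pH 8.0, 300 mM NaCl, 0.05% BSA, 0.02% Tween 20; GSH donor/Ni acceptor beads; 1 h 37 °C dark; AlphaScreen readout.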
VP16 counter: VP16 counterscreen qHTS for inhibitors of ROR gamma transcriptional activity | Drosophila S2 Gal4-VP16 UAS-luciferase, luminescence, 20 h | Potency, µM (highest dose often 53.6 µM), without a hit: at the highest dose activity, negative = inhibition, actives largely listed as inhibitors | 310,000 tested, 3.5% active | AID 2546, 2010;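 note: Gal4-VP16 expression switched on by copper sulfate through the metallothionein promoter; potency is the fitted concentration of half-maximal effect; nearly all actives have a fitted effect of over 50% in size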
An asterisk follows results filed as active; u = inconclusive; x = not tested or not shown; [ ] = dose if it differs, or a comment. This is a sample that favours compounds with a hit; in the whole collection about 5.6% have one here. Unless noted, calls come from the whole dose curve; as a rule, active = well fitted curve in the direction sought with a large enough effect; inconclusive = small, poorly fitted or top-dose-only effect, or another doubt; inactive = no such curve, though single readings can be large; an effect the other way counts as inactive or inconclusive. % is set by controls: 0 for no effect and ±100 for the full control effect.

SMILES	PKM2 activator	CtBP-E1A inh	RORg inh	Six1-Eya2 inh	VP16 counter
CN1C(=O)[C@H]2[C@@H](c3ccccc3)N[C@]3(CCCN(Cc4ccc(F)cc4)C3=O)[C@H]2C1=O	x	-21	x	4	x
COC(=O)c1ccc(CC(=O)c2c(C)cc(O)cc2O)o1	25%	0	11µM*	3	u
C#CC(=O)N(c1cc(OC)ccc1OC)C(C(=O)NC1CCCC1)c1cccs1 (stereo unspecified)	3%	-11	4.5µM*	1	7.1µM*
COc1ccc2[nH]c3c(c2c1)CCN1C(=O)C(CC(=O)NCCC2=CCCCC2)C[C@H](C(=O)N2CCCCC2)[C@@]31C (stereo partly specified)	x	-16	x	4	x
CN1CCN(C(=O)c2ccc3c(=O)n(Cc4ccc(Cl)cc4)c(=S)[nH]c3c2)CC1	5%	-8	7.1µM*	-10	u
O=C(NN=C1CCCCCC1)c1cccs1	-5%	6	-12%	0	-3%
Cc1cccc(OCCn2c(NC(=O)c3ccco3)nc3ccccc32)c1	-1%	-3	1.4µM*	-5	2µM*
COc1cccc(C=NNc2nnc(NN=Cc3cccc(OC)c3OC)c3ccccc23)c1OC	x	-86*	x	-78*	x
CCC(C)C(NC(=O)OCc1ccccc1)C(=O)NC(Cc1ccc(O)cc1)C(=O)OC (stereo unspecified)	-2%	0	10%	-14	-3%
CCCN(CC(=O)Nc1ccccc1C)C(=O)c1ccc(NC2CC2)c([N+](=O)[O-])c1	x	-5	x	-10	x
COc1cc(/C=N/Nc2nc(C)cc(C)n2)cc(OC)c1OC	4%	x	x	-3	x
CCc1c(Cl)nc(N)nc1Nc1ccccc1C	x	5	x	-1	x
Cc1cccc2cc3c(nc12)SC(=NCC1CCCO1)N(Cc1ccco1)C3 (stereo unspecified)	11µM*	-8	2.8µM*	-18	3.2µM*
Clc1ccc(CSc2ccc(-c3ccccn3)nn2)cc1	1%	-20	-9%	u	u
O=C(c1cc2sccc2n1Cc1ccccc1)N1CCN(c2nc3ccccc3s2)CC1	-1%	-19	-26%	-16	10µM*
N#C/C(=N\Nc1cc(Cl)cc(Cl)c1)c1nnc2n1CCCCC2	9%	-4	6.3µM*	-16	6.3µM*
O=C(CSc1nnc(-c2ccc(O)cc2)o1)Nc1cccc(O)c1	7.9µM*	0	-11%	8	-25%
COc1ccc(-c2cn3cc(C)ccc3n2)cc1OC	-31%	-13	11µM*	-15	u
Cc1cc(C)[n+](-c2ccc(Oc3ccccc3)c(S(=O)(=O)[O-])c2)[nH]1	3%	3	2%	-6	-2%
COc1ccc(CC(=O)NCC2CCCN(Cc3cccc(SC)c3)C2)cc1 (stereo unspecified)	3%	0	-12%	-2	0%
Cc1nc2c(-c3ccc(F)cc3)cnn2c(N)c1-c1ccccc1	x	33	0.045µM*	24	u
CCNC(=S)N/N=C/c1ccc(F)cc1	6%	x	2.2µM*	x	7.9µM*
NC(=O)Cc1ncc(C(F)(F)F)cc1Cl	1%	-10	-4%	8	-13%
CC(C)c1ccccc1NC(=O)COC(=O)c1cccnc1	5%	3	6%	21	-9%
CCOC(=O)C1=NN(C(=O)COc2ccccc2)C(O)(c2ccc(Cl)cc2)C1 (stereo unspecified)	2%	-15	3.5µM*	20	11µM*
SMILES	PKM2 activator	CtBP-E1A inh	RORg inh	Six1-Eya2 inh	VP16 counter
Cc1cccc(NC(=S)N(CCCN2CCOCC2)Cc2cn(C)c3ccccc23)c1	2%	-3	11µM*	2	-22%
O=C(COc1ccc(C(=O)NCC2CCCO2)cc1)Nc1cccc(C(F)(F)F)c1 (stereo unspecified)	x	0	x	8	x
O=C(O)CCS(=O)(=O)c1cc(Br)cc2c1N(C(=O)C1CC1)CC2	-1%	0	-7%	-12	-7%
COc1cc(CN2C(=S)NC(C)(C)CC2(C)O)cc(OC)c1 (stereo unspecified)	1%	5	3.5µM*	-4	11µM*
COc1ccc(N2C(=S)N=C(Nc3cccc(C)c3)C23CCCCC3)cc1	0%	7	2.2µM*	5	6.3µM*
COc1cccc(NC(=S)N/N=C2/CCCCc3ccccc32)c1	-6%	u	3.5µM*	-21	5µM*
CCOc1ccc(-c2nnc(SCC(=O)Nc3ccc4c(c3)c3ccccc3n4CC)n2N)cc1	4%	-1	u	6	22µM*
COc1ccc(COC(=O)NC2CCN(S(=O)(=O)c3ccc(OC)cc3)CC2)cc1	20µM*	-2	40%	3	-6%
CC(C)c1cccc(-c2csc(C(O)c3cccc(Cl)c3)n2)c1 (stereo unspecified)	x	14	x	1	x
Cc1nc2cc(-c3ccc(Cl)cc3)nn2c(NCCN(C)C)c1C	-29%	0	1.3µM*	-6	5.6µM*
CCC(C)Sc1cc(-c2nc3ccccn3c2NC2CCCCC2)ccc1OC (stereo unspecified)	x	-22	x	-14	x
Cc1ccc(C(=O)Nc2ccccc2N2CCCCC2)o1	1%	9	-33%	-1	-4%
N#CC(C#N)=C(Nc1ccc(F)cc1)SCc1cccc(Br)c1	-1%	10	u	0	7.9µM*
CCOc1ccc(C(=O)N/N=C/c2cccc3cccnc23)cc1	-8%	-98*	0.71µM*	-92*	2µM*
NC(=O)C1CCN(C(=O)CCC(=O)N2CCOc3ccc(Cl)cc32)CC1	-14%	1	-8%	3	0%
O=C1OC(c2ccc(F)cc2)=C/C1=C\c1ccc(O)cc1	-1%[11.5 µM]	x	6.3µM*	-3	u
CC(=O)OCC(=O)[C@@]12OC3(CCCC3)O[C@@H]1C[C@H]1[C@@H]3CCC4=CC(=O)C=C[C@]4(C)[C@@]3(F)[C@@H](O)C[C@@]12C	-6%	1	8.9µM*	1	-8%
Clc1ccccc1-c1nc(-c2cccnc2)no1	2%	13	u	11	-18%
CCCC[C@H](NC(=O)[C@H](CO)NC(=O)[C@H](Cc1ccc(O)cc1)NC(=O)[C@H](CO)NC(C)=O)C(=O)N[C@@H](CCC(=O)O)C(=O)N[C@@H](Cc1cnc[nH]1)C(=O)N[C@H](Cc1ccccc1)C(=O)N[C@@H](CCCNC(=N)N)C(=O)N[C@@H](Cc1c[nH]c2ccccc12)C(=O)NCC(=O)N[C@@H](CCCCN)C(=O)N1CCC[C@H]1C(=O)N[C@H](C(N)=O)C(C)C	x	x	-15%	x	-5%
COc1ccc(/C=C/c2nc3ccccc3c(=O)o2)cc1	x	-5	4.5µM*	2	7.9µM*
O=C(COC(=O)CCc1nc2ccccc2c(=O)[nH]1)Nc1ccccc1OC(F)F	x	-27	x	-1	x
CCn1c2ccccc2c2n[nH]c(=S)nc21	x	x	4µM*	u	8.9µM*
Cc1cccc(NC(=O)/C(C#N)=C/c2ccc(Cl)cc2)n1	x	x	16%	-1	2%
CCOC(=O)N1CCN(C(=S)NC(=O)c2ccc(F)cc2)CC1	2%	3	2µM*	3	3.5µM*
Oc1ccc2ccccc2c1/C=N/Nc1ccccc1	15%	11	u	-2	u
CC(=O)Oc1ccc(C(=O)Nc2ccc(S(=O)(=O)N3CCOCC3)cc2)cc1	-1%	-15	21%	-20	-2%
O=C(COC(=O)c1ccccc1C(=O)c1ccc(Cl)c([N+](=O)[O-])c1)NC1CCCCCC1	-9%	0	4.5µM*	-5	u

Assay outcomes deposited in PubChem BioAssay by National Center for Advancing Translational Sciences (NCATS).
